# Results published in ChEMBL document CHEMBL4513160, “CO-ADD screening of MMV (CH) - Small Polar Library”.
# Out of some 18,000 compounds screened, fewer than 10 showed an effect of 50% or more. Only a sample is shown.
# Test system: Pseudomonas aeruginosa
# Test: Antibacterial activity against Pseudomonas aeruginosa PAO397 [PAO1 d(mexAB-oprM) d(mexCD-oprJ) d(mexEF-oprN) d(mexJKL) d(mexXY) d(opmH)] (CO-ADD:GN_211); MIC in CAMBH media using NBS plates, by OD(600)
# Format: functional
# Details: Concentration 300 ug.mL-1, ASSAY_TEST Inhibition of Bacterial Growth, detection method Absorption (OD600), MEDIA CAMHB, plate type 384well, CORNING #3640, time 18 hr
row,SMILES,Inhibition
1,COC(=O)CNC(=O)CSc1nc(C)cc(C)c1C#N,-8.27%
2,CC(C)OCC(O)CN1CCc2ccc(O)cc2C1 (centres undefined),-14.27%
3,CC(C)(C)SCC(=O)Nc1ccc(CS(N)(=O)=O)cc1,-2.55%
4,CN1CCC(CN(C)Cc2cncs2)C1 (centres undefined),2.31%
5,CN1CC[C@H]2CN(C(=O)CCCc3cn[nH]c3)C[C@H]21,-2.24%
6,CC(C)CC(NCCS(C)(=O)=O)c1ccccn1 (centres undefined),6.01%
7,CCN(Cc1[nH]cnc1C)C1CCS(=O)(=O)C1 (centres undefined),6.36%
8,O=C(c1ccsc1)N1CCCN(c2cccnn2)CC1,0.34%
9,CC1COCCN1Cc1cn2ccccc2n1 (centres undefined),15.25%
10,N#Cc1ccc(CN)cc1F,2.48%
11,NC(=O)C1CCN(C(=O)C2CCCO2)CC1 (centres undefined),-13.49%
12,CN1CCN(C(N)=O)C(c2ccccc2)C1 (centres undefined),4.12%
13,COc1ccc(C(=O)N2C[C@@H](CO)[C@H](N(C)C)C2)cn1,-8.8%
14,CCN1CCN(CC(=O)Nc2ccc(C)cc2C)CC1,-4.07%
15,CC1CCN(C(=O)NCCS(=O)(=O)C(C)(C)C)C1 (centres undefined),10.36%
16,CN(c1ccc(O)cc1)S(=O)(=O)c1ccco1,-8.79%
17,COc1cccc(CN(C)CCN(C)C)c1OC,12.2%

row,SMILES,Inhibition
1,c1cnc2cc(-c3nc(C4CCOC4)no3)nn2c1 (centres undefined),18.33%
2,NCC(=O)Nc1ccc2c(c1)CCC2,-42.19%
3,NCc1nc2c(s1)CCCC2,-13.62%
4,COc1ccc(C(=O)NCc2ccccn2)cc1F,-44.49%
5,O=C(CCCc1nccs1)NCC(=O)N1CCCCC1,-6.34%
6,COc1ccc(CC(C)=O)cn1,4.82%
7,COc1nc(C)ccc1C#N,11.86%
8,N#Cc1ccc(OC2CCNC2)nc1 (centres undefined),1.63%
9,Nc1ncccc1CN1CCc2ccccc2CC1,7.61%
10,c1cn(-c2cc(N3CCSCC3)ncn2)cn1,8.05%
11,Cc1cc(=O)n(C)cc1NC(=O)CCc1ccccn1,1.98%
12,CS(=O)(=O)NC(c1ccc(F)cc1)c1cccnc1 (centres undefined),-27.51%
13,Cc1csc(N2CCCN(C(=O)c3cnsn3)CC2)n1,-3.72%
14,NCCCc1cn[nH]c1,12.47%
15,COc1ccccc1OCC(C)N (centres undefined),15.24%
16,Cn1nc(C(=O)Nc2nc(CC(N)=O)cs2)ccc1=O,12.8%
17,CCc1nnc(NCCS(=O)(=O)N(C)C)o1,-4.82%
